Screens (PubChem BioAssay)
The list is not random: actives were taken first. Their share in the collection is about 1.2%.
pCIP destab: lowers stability of the mouse p/CIP coactivator protein | actives 0.01% (n = 290,000) | Q05BA5 | decrease of EGFP signal, % at 10 µM | AID 1984 | F442A p/CIP-EGFP cells, EGFP fluorescence, 16 h;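 active = EGFP signal decrease of at least 30% at 10 µM or well 3 SD below plate mean, unless failing retest; inactive = the rest, including hits failing retest or dose response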
VLA-4 inh: inhibition in a human VLA-4 binding assay; VLA-4 expressing cells, ligand binding flow cytometry; P13612; actives 0.2% (n = 330,000); inhibition, % (about 7 µM as worked out from the volumes in the protocol); in the data active = inhibition above about 50%
Target sequence (P13612 whole entry, looked up): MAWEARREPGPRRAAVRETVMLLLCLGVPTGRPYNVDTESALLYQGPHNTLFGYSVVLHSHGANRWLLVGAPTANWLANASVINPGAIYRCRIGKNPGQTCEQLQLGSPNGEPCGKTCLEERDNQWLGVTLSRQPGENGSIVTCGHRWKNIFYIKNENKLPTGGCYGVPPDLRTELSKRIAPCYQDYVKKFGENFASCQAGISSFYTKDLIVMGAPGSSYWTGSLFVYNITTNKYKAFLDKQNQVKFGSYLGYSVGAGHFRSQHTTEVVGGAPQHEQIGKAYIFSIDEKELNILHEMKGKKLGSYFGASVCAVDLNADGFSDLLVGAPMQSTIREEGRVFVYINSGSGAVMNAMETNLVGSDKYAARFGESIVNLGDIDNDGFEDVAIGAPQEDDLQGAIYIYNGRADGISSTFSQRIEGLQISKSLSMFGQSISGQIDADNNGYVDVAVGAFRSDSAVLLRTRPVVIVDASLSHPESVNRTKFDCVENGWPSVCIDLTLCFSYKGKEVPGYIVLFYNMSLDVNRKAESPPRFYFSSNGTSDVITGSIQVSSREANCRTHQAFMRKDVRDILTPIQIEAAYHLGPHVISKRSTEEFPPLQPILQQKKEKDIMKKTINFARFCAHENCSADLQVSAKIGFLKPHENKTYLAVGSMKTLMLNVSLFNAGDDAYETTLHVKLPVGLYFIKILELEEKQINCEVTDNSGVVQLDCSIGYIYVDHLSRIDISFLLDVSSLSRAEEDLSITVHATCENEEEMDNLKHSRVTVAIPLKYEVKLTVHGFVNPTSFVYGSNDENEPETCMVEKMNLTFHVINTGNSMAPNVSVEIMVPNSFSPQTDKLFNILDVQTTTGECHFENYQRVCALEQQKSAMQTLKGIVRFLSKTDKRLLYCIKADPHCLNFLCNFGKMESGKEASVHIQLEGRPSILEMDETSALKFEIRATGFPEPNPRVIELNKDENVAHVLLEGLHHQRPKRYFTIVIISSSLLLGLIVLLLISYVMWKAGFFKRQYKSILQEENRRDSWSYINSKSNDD
GPR7 antag: antagonists of human GPR7 (neuropeptides B/W receptor 1). GPR7-expressing cells, fluorescence antagonist assay. inhibition, % at 4.4 µM. P48145. actives 1.1% (n = 290,000); in the data active = inhibition above about 16%, passing the limit was not always enough;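 note: cells stimulated with the agonist NPW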
GASC-1 inh: human JMJD2C demethylase inhibition | Q9H3R0 | actives 0.069% (n = 330,000) | inhibition, % at 2.35 µM | GST-JMJD2C(1-420) H3K9me3 demethylation, DELFIA europium;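 active = more than half of a compound's replicate wells show inhibition beyond 50%, single wells judged on their own value; inconclusive = some, but no more than half, of replicates pass 50% inhibition; inactive = no replicate passes 50% inhibition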;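 note: signal counts dimethyl H3K9 product captured on neutravidin plate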
VLA-4 allo CP: human VLA-4 allosteric modulation in cherry picked compounds; shares compounds with VLA-4 inh; U937 cells, HUTS-21 LIBS mAb binding, flow cytometry; LDV ligand present at threefold Kd; inhibition, % at 6.7 µM; actives 2% (n = 1,300); AID 2813; in the data active = inhibition above about 40%
Of the large screens only hits and unclear results are named; the others gave an inactive call (follow-up assays come after a bar, where shown); ! = repeats disagree.

CCCCN(C(=O)c1ccncc1)c1c(N)n(CCC)c(=O)[nH]c1=O	none (no result: pCIP destab, GPR7 antag)
CC1CCCCN1S(=O)(=O)c1ccc(N(C(=O)c2cnccn2)C(C(=O)NC2CCCCC2)c2cccs2)cc1 (stereo not drawn)	none
COC(=O)c1c(NC(=O)c2ccco2)sc2c1CCC2	VLA-4 inh 92 | VLA-4 allo CP inactive
CC(C)(C)OC(=O)N1CCCC1C(=O)NC(Cc1ccccc1)C(=O)O (stereo not drawn)	none
COc1cccc(C(=O)NN2CCOCC2)c1	none (no result: pCIP destab, GPR7 antag)
C=CCN1c2ccccc2[C@]23C[C@@H](C(=O)OC)N(C(=O)c4ccc(Br)cc4)C2=NC(C(=O)OC)=C(C(=O)OC)[C@H]13	VLA-4 inh 51 (no result: GPR7 antag) | VLA-4 allo CP inactive
Cc1cc([N+](=O)[O-])nn1CC(=O)NC(C)c1ccccc1 (stereo not drawn)	none
CCC(=O)Nc1nnc(-c2ccc(Cl)s2)o1	none | VLA-4 allo CP inactive
CCC(C)NC(=O)CC(NS(=O)(=O)c1ccc(Cl)cc1)c1ccco1 (stereo not drawn)	VLA-4 inh 108 | VLA-4 allo CP inactive
O=[N+]([O-])c1ccccc1Oc1cnc2ccccc2n1	none
CSc1nnc2ccc(-c3cccs3)nn12	none
O=C(CSCc1nc2c(nnn2Cc2ccc(F)cc2)c(=O)[nH]1)Nc1cccc(C(F)(F)F)c1	none
C#CCOCCOCCOCCNc1nc(N2CCN(C(=O)[C@H]([C@@H](C)CC)n3cc([C@@H](N)CO)nn3)CC2)nc(N2CCN(C(=O)[C@H](CCCCN)n3cc([C@@H](N)CC(C)C)nn3)CC2)n1	none
COc1ccc(OC)c(C2CC(=O)Nc3cc(OC)c(OC)c(OC)c32)c1 (stereo not drawn)	none | VLA-4 allo CP inactive
O=C(CCN1N=C(c2ccccc2)CCC1=O)NCC1COc2ccccc2O1 (stereo not drawn)	none
O=C1Cc2cc(S(=O)(=O)N3CCNCC3)ccc2N1	none (no result: pCIP destab, GPR7 antag) | VLA-4 allo CP inactive
CN(CC(=O)Nc1ccccc1C(=O)NC1CC1)Cc1ccco1	none (no result: pCIP destab, GPR7 antag)
O=C1CC[C@@H](C(=O)O)N1	none (no result: pCIP destab, GPR7 antag, GASC-1 inh)
CCCc1cc(=O)[nH]c(SCC(=O)Nc2ccc(N3CCCCC3)cc2)n1	none (no result: pCIP destab, GPR7 antag)
c1ccc(CN2C3=NCCN3c3ccccc32)cc1	none
O=C(CSc1nnc(-c2ccccc2Cl)o1)Oc1ccc(Br)cc1	VLA-4 inh 91 | VLA-4 allo CP inactive
Cc1cccc(C)c1C(=NCCN(C)C)c1ccccc1	none (no result: pCIP destab, GPR7 antag)
Cc1cccc(C)c1OCC(=O)Nc1ncn[nH]1	VLA-4 inh 52 | VLA-4 allo CP inactive
CCC(O)C1CCN(C(=O)c2ccc(OC3CCN(Cc4ccccn4)CC3)cc2)CC1 (stereo not drawn)	none
Cc1c(NC(=O)Nc2ccc(Cl)c(Cl)c2)c(=O)n(-c2ccccc2)n1C	VLA-4 inh 65 | VLA-4 allo CP inactive
CC(NC(=O)/C(C#N)=C/c1ccc(Cl)c([N+](=O)[O-])c1)c1ccccc1 (stereo not drawn)	VLA-4 inh 61 | VLA-4 allo CP 63
CCCc1ccc(OCCNC(=O)CC)cc1	VLA-4 inh 51 | VLA-4 allo CP inactive
COc1ccccc1-c1sc2cc3c(cc2c1-c1ccc2c(c1)OCO2)OCO3	none (no result: pCIP destab, GPR7 antag)
Cc1cc(-c2nnc(CCC(=O)NC(C)c3ccc(F)cc3)o2)no1 (stereo not drawn)	none
CC12CC(O)C3c4ccc(O)cc4CCC3C1CCC2=O (stereo not drawn)	none
CCOC(=O)N1CCN(C(=O)c2ccc3c(=O)n(Cc4ccccc4OC)c(=S)[nH]c3c2)CC1	none
O=C(COC(=O)c1ccccc1Br)Nc1ccccc1F	none | VLA-4 allo CP inactive
CCC(C)c1ccc(NC(=O)C/C(C)=N/NC(=O)c2cnccn2)cc1 (stereo not drawn)	none
Cc1cc(=O)oc2cc(OS(C)(=O)=O)ccc12	none | VLA-4 allo CP inactive
COc1ccc(-n2c(Cc3cc(=O)[nH]c(=O)[nH]3)nnc2SCc2ccccc2)cc1	VLA-4 inh 51 | VLA-4 allo CP inactive
CC(=O)c1cc2c(cc1NC(=O)c1ccccc1C)OCO2	none
Nc1cc(-c2ccc(Cl)cc2)nn1S(=O)(=O)c1cccc2nsnc12	none
O=C(O)C1CCCCC1C(=O)Nc1ccc(S(=O)(=O)N2CCCC2)cc1 (stereo not drawn)	none
O=C(Nc1ccc(F)cc1)Nc1cccnc1	none | VLA-4 allo CP inactive
Nc1cc(S(=O)(=O)Nc2ccc(Br)cc2)ccc1Cl	none | VLA-4 allo CP inactive
CC(C)CC(=O)Nc1ccc2c(c1)nc(CCN1CCOCC1)n2C	none | VLA-4 allo CP inactive
CCCCn1cc(C(C)(C)C)c(C#N)c1NC(C)=O	VLA-4 inh 50 | VLA-4 allo CP inactive
O=C(CN1C(=O)/C(=C\c2ccccc2Cl)Sc2ccccc21)NCCCN1CCOCC1	none
O=C1COc2ccc(N3C(=O)c4ccccc4C3=O)cc2N1	VLA-4 inh 52 | VLA-4 allo CP inactive
CSc1ncccc1C(=O)OCC(=O)Nc1ccc(S(=O)(=O)N2CCCC2)cc1	none | VLA-4 allo CP inactive
O=C1N[C@H](C(=O)O)CS1	VLA-4 inh 54 (no result: pCIP destab, GPR7 antag) | VLA-4 allo CP inactive
COc1cccc2[nH]c3c(=O)n(CCCN4CCOCC4)cnc3c12	none | VLA-4 allo CP inactive
CCCCn1c(NC(=O)c2ccccc2)c(C#N)c2nc3ccccc3nc21	none (no result: VLA-4 inh, GASC-1 inh)
COc1ccccc1N1CCN(CCCNc2cc(=O)n(C)c(=O)n2C)CC1	VLA-4 inh 55 | VLA-4 allo CP inactive
FC(F)Sc1ccc(NC(=S)NC(c2ccccc2)c2ccccc2)cc1	none
COc1ccccc1CC(=O)Nc1ccccc1O	none
COc1cc(Cl)cc(/C=C/c2ccc3ccccc3n2)c1OC(C)=O	none | VLA-4 allo CP inactive
C=CCn1c(=O)/c(=C2/SC(C)=C(C)N2CC)s/c1=C1/C(=O)N(CC)C(=S)N1c1ccccc1	none
COc1cc(SC)ccc1C(=O)Nc1ccc(Br)cn1	none
O=C(Cc1ccc(Cl)cc1)Nc1ccncc1	none
CC[n+]1c(/C=C2\Sc3ccccc3N2C)ccc2cccc(C)c21	none (no result: VLA-4 inh)
O=C(N/N=C/c1ccc(Cl)c([N+](=O)[O-])c1)c1cc(-c2ccccc2)nc2ccccc12	VLA-4 inh 56 | VLA-4 allo CP inactive
CCCc1nc2cc(CC(=O)OC)ccc2o1	VLA-4 inh 72 | VLA-4 allo CP inactive
CC(=O)Nc1ccc(S(=O)(=O)Nc2nccc(C)n2)cc1	none | VLA-4 allo CP inactive
CCC(Sc1ccc2nnc(-c3ccc(OC)c(OC)c3)n2n1)C(=O)O (stereo not drawn)	none | VLA-4 allo CP inactive
COc1ccc(N(CC(=O)N2CCc3ccccc32)S(=O)(=O)c2c(C)nn(C)c2C)cc1	none | VLA-4 allo CP inactive
O=C1C2CCCCN2C(=O)N1CCN1CCN(c2ccc([N+](=O)[O-])cc2)CC1 (stereo not drawn)	VLA-4 inh 93 | VLA-4 allo CP inactive
CCCC(=O)Nc1ccc(C(=O)Nc2nc(CC(=O)OCC)cs2)cc1	VLA-4 inh 56 | VLA-4 allo CP inactive
